According to paper PMC7862700, “An all-to-all approach to the identification of sequence-specific readers for epigenetic DNA modifications on cytosine”:

Key:
Assay in all cases: DAPPL (digital affinity profiling via proximity ligation, sequencing); 10 mM Tris-HCl pH 7.5, 50 mM NaCl, 1 mM DTT, 4% glycerol, room temperature, 30 min; GST-TFs on glutathione beads, 16-mer random dsDNA library, 0.1% formaldehyde crosslink after washing; high values mean tight binding
[1] = target: T1, FLI1 (Homo sapiens, UniProt Q01543 1-452); conditions: protein: recombinant; tags: N-terminal GST; dsDNA, one strand shown
T1 sequence: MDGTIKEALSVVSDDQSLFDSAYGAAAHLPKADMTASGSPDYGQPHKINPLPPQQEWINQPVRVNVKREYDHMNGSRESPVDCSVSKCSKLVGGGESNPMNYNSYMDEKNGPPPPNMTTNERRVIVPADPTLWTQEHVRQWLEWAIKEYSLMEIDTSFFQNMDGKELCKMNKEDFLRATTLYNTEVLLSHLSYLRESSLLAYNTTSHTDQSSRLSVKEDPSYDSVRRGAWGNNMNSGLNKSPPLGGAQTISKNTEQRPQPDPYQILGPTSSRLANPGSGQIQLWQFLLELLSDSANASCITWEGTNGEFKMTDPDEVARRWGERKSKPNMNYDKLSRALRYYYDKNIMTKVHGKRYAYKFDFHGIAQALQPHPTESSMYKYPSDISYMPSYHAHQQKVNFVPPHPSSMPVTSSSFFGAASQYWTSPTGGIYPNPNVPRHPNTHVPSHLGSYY
Summary of the method: (§1)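 A tag-only sample was pooled with DNA-barcoded human transcription factors that had been expressed in yeast as GST fusions and captured on glutathione beads. The pools were incubated for 30 min at room temperature with 200 nmole of a random double-stranded 16-mer DNA library in Tris/NaCl/DTT/glycerol buffer, then washed, crosslinked with 0.1% formaldehyde, proximity-ligated (BsaI/T4 ligase, 1 h, 37 °C), PCR-amplified and sequenced on an Illumina NextSeq500. Binding signal is each hexamer's read frequency for a factor divided by its frequency for the tag-only sample.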

[2] = target: T2, ELK1 (Homo sapiens, UniProt P19419 1-428); conditions: protein: recombinant; tags: N-terminal GST; dsDNA, one strand shown
T2 sequence: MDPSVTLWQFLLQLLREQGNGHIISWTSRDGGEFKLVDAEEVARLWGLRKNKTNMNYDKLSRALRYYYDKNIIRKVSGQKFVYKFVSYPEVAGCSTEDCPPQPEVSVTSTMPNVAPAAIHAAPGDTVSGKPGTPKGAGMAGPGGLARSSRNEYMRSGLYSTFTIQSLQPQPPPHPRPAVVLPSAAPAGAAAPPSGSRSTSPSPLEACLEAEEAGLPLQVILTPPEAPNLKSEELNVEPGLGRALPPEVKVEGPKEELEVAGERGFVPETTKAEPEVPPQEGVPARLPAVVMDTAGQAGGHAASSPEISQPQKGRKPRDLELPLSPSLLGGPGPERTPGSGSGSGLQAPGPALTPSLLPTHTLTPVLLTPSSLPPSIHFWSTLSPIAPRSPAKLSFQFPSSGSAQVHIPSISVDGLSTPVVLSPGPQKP
Summary of the method: as §1

[3] = target: T3, GABPA (Homo sapiens, UniProt Q06546 1-454); conditions: protein: recombinant; tags: N-terminal GST; dsDNA, one strand shown
T3 sequence: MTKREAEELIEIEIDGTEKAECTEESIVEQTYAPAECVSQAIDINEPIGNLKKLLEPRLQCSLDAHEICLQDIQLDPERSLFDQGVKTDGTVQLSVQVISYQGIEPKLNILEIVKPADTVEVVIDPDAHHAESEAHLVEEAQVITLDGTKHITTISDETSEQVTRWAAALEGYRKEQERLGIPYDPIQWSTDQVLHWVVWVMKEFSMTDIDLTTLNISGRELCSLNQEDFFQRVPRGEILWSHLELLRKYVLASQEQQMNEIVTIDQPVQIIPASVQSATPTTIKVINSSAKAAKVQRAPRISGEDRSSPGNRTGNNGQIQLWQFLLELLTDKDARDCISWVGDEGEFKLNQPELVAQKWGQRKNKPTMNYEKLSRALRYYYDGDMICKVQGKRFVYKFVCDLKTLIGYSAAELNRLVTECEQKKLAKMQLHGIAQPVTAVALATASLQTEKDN
Summary of the method: as §1

[4] = target: T4, ERG (Homo sapiens, UniProt P11308 1-479); conditions: protein: recombinant; tags: N-terminal GST; dsDNA, one strand shown
T4 sequence: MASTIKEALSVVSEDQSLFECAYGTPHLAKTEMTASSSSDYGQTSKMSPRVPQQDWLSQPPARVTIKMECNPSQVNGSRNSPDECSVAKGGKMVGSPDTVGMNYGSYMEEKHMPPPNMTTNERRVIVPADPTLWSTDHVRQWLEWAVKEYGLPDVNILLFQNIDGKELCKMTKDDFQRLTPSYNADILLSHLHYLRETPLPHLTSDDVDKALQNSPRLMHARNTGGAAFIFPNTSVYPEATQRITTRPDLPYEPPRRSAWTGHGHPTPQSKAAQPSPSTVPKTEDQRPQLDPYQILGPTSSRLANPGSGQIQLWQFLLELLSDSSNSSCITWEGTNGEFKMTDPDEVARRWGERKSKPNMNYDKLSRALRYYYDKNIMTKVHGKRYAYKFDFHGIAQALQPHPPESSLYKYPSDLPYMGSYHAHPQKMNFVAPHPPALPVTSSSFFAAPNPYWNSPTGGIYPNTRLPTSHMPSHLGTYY
Summary of the method: as §1

[5] = target: ELF1 (Homo sapiens, UniProt P32519 1-619); conditions: protein: recombinant; tags: N-terminal GST; dsDNA, one strand shown
Summary of the method: as §1

[6] = target: SPI1 (Homo sapiens, UniProt P17947 1-270); conditions: protein: recombinant; tags: N-terminal GST; dsDNA, one strand shown
Summary of the method: as §1

[7] = target: SPIB (Homo sapiens, UniProt Q01892 1-262); conditions: protein: recombinant; tags: N-terminal GST; dsDNA, one strand shown
Summary of the method: as §1

[8] = target: T5, FEV (Homo sapiens, UniProt Q99581 1-238); conditions: protein: recombinant; tags: N-terminal GST; dsDNA, one strand shown
T5 sequence: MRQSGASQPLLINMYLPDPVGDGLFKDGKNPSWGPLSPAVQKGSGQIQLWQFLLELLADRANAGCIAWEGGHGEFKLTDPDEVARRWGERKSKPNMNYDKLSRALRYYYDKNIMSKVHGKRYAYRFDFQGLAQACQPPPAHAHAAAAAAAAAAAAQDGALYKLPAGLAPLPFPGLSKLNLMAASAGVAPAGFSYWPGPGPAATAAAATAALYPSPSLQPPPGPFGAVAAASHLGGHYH
Summary of the method: as §1

[9] = target: ETV5 (Homo sapiens, UniProt P41161 1-510); conditions: protein: recombinant; tags: N-terminal GST; dsDNA, one strand shown
Summary of the method: as §1

[10] = target: HSF1 (Homo sapiens, UniProt Q00613 1-529); conditions: protein: recombinant; tags: N-terminal GST; chain copies: 3; dsDNA, one strand shown
Summary of the method: as §1

[11] = target: T6, SPIC (Homo sapiens, UniProt Q8N5J4 1-248); conditions: protein: recombinant; tags: N-terminal GST; dsDNA, one strand shown
T6 sequence: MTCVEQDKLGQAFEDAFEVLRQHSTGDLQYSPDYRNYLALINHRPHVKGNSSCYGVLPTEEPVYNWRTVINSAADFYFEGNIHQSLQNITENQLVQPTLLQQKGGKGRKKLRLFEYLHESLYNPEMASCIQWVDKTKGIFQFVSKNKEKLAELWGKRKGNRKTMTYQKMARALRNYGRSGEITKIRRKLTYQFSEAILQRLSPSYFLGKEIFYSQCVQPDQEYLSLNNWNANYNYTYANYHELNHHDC
Summary of the method: as §1

[12] = target: ELF4 (Homo sapiens, UniProt Q99607 1-663); conditions: protein: recombinant; tags: N-terminal GST; dsDNA, one strand shown
Summary of the method: as §1

[13] = target: T7, ELK4 (Homo sapiens, UniProt P28324-2 1-405); conditions: protein: recombinant; tags: N-terminal GST; dsDNA, one strand shown
T7 sequence: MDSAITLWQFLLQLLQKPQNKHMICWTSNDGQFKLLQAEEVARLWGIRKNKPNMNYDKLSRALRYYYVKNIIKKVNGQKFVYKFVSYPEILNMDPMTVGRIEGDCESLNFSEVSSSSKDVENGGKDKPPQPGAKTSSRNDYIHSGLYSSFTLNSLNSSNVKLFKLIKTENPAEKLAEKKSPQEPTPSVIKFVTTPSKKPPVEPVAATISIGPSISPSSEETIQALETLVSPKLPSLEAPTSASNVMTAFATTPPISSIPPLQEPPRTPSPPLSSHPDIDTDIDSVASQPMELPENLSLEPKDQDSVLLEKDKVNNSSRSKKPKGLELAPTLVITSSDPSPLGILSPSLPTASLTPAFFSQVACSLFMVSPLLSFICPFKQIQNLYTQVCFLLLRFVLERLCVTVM
Summary of the method: as §1

[14] = target: T8, ETV2 (Homo sapiens, UniProt O00321 1-342); conditions: protein: recombinant; tags: N-terminal GST; dsDNA, one strand shown
T8 sequence: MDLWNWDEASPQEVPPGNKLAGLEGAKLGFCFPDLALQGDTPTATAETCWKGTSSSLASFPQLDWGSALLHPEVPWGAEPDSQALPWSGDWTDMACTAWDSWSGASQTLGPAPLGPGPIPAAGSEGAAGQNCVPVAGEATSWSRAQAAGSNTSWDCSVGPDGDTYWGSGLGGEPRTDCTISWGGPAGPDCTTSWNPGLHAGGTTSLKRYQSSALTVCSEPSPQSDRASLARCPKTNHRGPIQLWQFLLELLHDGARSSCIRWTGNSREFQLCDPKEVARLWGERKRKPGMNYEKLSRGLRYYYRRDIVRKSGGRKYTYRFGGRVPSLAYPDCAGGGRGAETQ
Summary of the method: as §1

[15] = target: T9, ELF3 (Homo sapiens, UniProt P78545 1-371); conditions: protein: recombinant; tags: N-terminal GST; dsDNA, one strand shown
T9 sequence: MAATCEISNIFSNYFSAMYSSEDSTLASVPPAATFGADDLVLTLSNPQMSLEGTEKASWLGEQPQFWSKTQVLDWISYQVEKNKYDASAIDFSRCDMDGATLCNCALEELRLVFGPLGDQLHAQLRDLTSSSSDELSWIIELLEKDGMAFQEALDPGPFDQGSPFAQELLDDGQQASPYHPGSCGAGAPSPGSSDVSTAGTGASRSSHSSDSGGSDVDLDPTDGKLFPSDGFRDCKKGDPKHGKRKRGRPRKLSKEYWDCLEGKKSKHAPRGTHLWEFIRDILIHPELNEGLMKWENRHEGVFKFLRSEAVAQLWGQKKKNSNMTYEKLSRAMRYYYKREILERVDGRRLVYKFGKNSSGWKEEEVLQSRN
Summary of the method: as §1

[16] = target: CRX (Homo sapiens, UniProt O43186 1-299); conditions: protein: recombinant; tags: N-terminal GST; dsDNA, one strand shown
Summary of the method: as §1

[17] = target: ETV1 (Homo sapiens, UniProt P50549 1-477); conditions: protein: recombinant; tags: N-terminal GST; dsDNA, one strand shown
Summary of the method: as §1

HSF1, sequence (Q00613 whole entry): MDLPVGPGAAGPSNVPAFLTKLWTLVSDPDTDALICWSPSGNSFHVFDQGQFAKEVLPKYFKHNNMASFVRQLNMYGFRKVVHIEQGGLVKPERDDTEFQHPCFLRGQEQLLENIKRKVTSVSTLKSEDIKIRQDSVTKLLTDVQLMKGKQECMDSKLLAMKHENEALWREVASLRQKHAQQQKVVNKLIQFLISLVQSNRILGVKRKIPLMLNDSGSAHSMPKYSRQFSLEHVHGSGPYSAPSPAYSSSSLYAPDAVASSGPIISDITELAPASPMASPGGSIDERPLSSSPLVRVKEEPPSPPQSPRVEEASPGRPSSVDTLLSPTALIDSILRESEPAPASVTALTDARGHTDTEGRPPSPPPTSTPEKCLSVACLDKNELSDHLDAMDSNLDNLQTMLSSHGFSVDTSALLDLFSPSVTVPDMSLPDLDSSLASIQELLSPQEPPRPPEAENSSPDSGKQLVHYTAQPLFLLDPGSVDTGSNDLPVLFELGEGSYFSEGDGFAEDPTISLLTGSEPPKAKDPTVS
ELF1, sequence (P32519 whole entry): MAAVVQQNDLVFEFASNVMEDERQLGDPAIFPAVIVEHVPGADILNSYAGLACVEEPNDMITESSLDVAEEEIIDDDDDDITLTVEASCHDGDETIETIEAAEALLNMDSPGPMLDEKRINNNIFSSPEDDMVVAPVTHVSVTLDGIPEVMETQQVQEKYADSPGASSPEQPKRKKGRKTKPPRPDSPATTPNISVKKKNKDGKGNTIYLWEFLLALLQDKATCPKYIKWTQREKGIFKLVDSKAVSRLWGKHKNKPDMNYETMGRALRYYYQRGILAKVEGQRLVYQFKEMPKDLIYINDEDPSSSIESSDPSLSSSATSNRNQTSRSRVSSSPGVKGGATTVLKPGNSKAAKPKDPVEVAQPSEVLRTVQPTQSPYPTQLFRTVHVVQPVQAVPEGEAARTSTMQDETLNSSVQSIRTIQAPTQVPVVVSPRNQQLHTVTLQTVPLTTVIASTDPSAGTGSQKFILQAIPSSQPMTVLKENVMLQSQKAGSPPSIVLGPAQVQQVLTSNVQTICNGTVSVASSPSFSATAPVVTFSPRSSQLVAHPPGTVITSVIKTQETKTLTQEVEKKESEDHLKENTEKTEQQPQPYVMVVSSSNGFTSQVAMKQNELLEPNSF
ETV1, sequence (P50549 whole entry): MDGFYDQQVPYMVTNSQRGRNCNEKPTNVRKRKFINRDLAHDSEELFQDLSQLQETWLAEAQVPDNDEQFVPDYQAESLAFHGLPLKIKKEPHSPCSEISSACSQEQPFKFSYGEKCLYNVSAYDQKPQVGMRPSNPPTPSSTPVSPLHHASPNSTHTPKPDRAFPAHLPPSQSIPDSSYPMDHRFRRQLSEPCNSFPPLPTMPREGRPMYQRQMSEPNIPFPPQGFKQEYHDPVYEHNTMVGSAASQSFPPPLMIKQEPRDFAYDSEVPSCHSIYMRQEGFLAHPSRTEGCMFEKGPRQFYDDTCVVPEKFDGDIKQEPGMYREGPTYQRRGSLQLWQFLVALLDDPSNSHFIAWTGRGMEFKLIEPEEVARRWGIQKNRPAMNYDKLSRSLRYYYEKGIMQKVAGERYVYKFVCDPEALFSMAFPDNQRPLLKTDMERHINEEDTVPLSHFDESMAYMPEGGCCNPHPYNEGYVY
ETV5, sequence (P41161 whole entry): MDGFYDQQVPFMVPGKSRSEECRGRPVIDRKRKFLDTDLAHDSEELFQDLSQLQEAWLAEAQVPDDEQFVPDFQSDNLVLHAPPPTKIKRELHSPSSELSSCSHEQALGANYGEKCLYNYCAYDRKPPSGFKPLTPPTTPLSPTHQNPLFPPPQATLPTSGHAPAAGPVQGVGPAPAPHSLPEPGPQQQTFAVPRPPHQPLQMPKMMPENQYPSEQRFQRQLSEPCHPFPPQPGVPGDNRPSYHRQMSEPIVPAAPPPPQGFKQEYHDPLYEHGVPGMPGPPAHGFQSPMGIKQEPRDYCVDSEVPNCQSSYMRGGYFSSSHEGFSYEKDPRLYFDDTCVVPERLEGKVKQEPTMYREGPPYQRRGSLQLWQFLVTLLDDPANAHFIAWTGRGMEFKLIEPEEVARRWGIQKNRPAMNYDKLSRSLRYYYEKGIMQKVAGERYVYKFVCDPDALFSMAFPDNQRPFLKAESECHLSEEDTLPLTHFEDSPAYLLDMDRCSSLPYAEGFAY
SPIB, sequence (Q01892 whole entry): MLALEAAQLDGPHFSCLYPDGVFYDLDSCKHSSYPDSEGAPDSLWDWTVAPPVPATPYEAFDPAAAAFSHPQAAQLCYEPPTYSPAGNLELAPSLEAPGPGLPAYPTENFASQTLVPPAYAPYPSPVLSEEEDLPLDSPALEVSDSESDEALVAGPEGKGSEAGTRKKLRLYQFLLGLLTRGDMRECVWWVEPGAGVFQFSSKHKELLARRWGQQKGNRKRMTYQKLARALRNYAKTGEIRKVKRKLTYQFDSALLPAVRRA
CRX, sequence (O43186 whole entry): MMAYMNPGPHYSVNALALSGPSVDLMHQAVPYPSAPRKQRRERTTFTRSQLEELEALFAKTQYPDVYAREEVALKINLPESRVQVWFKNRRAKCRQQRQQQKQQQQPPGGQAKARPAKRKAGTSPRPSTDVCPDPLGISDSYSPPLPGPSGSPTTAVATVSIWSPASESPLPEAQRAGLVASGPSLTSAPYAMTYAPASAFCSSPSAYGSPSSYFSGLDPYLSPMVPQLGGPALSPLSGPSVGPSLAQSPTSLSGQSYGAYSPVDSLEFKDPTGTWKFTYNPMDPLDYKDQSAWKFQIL
ELF4, sequence (Q99607 whole entry): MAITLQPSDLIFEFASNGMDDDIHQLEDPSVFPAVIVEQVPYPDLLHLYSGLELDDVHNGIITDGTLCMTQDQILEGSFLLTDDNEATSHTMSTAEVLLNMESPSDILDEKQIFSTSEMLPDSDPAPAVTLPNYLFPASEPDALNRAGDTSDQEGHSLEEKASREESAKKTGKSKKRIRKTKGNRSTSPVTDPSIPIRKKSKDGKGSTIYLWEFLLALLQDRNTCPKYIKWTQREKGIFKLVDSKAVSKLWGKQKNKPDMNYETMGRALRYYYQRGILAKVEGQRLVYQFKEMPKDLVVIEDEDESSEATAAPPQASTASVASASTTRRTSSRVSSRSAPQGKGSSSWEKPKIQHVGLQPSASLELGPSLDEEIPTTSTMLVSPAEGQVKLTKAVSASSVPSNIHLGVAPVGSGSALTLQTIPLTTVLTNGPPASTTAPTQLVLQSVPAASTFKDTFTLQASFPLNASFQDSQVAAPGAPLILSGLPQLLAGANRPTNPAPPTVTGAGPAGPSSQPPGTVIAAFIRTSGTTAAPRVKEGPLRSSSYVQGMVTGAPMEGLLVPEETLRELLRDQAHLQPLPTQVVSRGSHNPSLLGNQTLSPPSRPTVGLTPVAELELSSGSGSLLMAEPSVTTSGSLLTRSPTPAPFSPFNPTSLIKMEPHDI

TTCGGC
binding signal [1]: 1.03 fold enrichment (6-mer frequency, TF over GST control) | binding signal [2]: 1.14 fold enrichment (6-mer frequency, TF over GST control) | binding signal [3]: 1.22 fold enrichment (6-mer frequency, TF over GST control) | binding signal [4]: 1.08 fold enrichment (6-mer frequency, TF over GST control) | binding signal [5]: 1 fold enrichment (6-mer frequency, TF over GST control) | binding signal [6]: 1.04 fold enrichment (6-mer frequency, TF over GST control) | binding signal [7]: 1.02 fold enrichment (6-mer frequency, TF over GST control) | binding signal [8]: 1 fold enrichment (6-mer frequency, TF over GST control) | binding signal [9]: 1.02 fold enrichment (6-mer frequency, TF over GST control) | binding signal [10]: 1.05 fold enrichment (6-mer frequency, TF over GST control) | binding signal [11]: 1.1 fold enrichment (6-mer frequency, TF over GST control) | binding signal [12]: 1.19 fold enrichment (6-mer frequency, TF over GST control) | binding signal [13]: 1.07 fold enrichment (6-mer frequency, TF over GST control) | binding signal [14]: 1.22 fold enrichment (6-mer frequency, TF over GST control) | binding signal [15]: 1.07 fold enrichment (6-mer frequency, TF over GST control) | binding signal [16]: 1.1 fold enrichment (6-mer frequency, TF over GST control) | binding signal [17]: 1.14 fold enrichment (6-mer frequency, TF over GST control)
